Active and inactive are the calls of the source.
Target: Homeobox protein Hox-A13 (Mus musculus) (UniProt Q62424)
Test: inhibitors of HoxA13-DNA binding, primary screen, biochemical, fluorescence polarization, labeled oligonucleotide (AID 1185)
Conditions: 15 min, higher = more signal, called active from +8 up or from −8 down

Sequence of Homeobox protein Hox-A13 (Mus musculus) (Q62424 whole entry, looked up): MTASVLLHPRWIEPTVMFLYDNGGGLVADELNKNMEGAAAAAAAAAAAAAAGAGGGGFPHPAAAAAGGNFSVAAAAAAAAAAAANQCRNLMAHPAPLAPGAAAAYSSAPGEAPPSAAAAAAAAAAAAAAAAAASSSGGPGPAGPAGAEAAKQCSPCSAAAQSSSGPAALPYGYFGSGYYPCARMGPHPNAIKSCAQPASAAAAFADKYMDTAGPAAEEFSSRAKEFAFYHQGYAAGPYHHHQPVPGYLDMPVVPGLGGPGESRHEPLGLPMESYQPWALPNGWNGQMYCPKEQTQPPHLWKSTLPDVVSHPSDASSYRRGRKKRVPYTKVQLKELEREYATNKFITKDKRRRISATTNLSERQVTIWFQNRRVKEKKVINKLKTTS

z-score, inactive:
CN(C)CCCNC(=O)[C@@H]1c2ccccc2C(=O)N(Cc2ccccc2)[C@H]1c1ccc(CO)cc1 0.86, COc1ccc([Si](C)(C)[C@H]2[C@H](CC(=O)N3CCC[C@H]3CO)O[C@@]3(C(=O)N(Cc4cccc(N5C(=O)COc6ccccc65)c4)c4ccccc43)[C@@H]2C)cc1 -3.12, C=CC[C@]1(C(=O)NCc2ccccc2)N=C(c2ccc(OCCCO)cc2)O[C@H]1c1ccccc1 -6.34, COC(=O)[C@@]1(Cc2ccc(F)cc2)[C@H]2c3cc(C(=O)N(C)C)n(Cc4ccc(OC)c(OC)c4)c3C[C@H]2CN1C(=O)c1ccccc1 -3.65, O=C(CS)NCCCCCNC(=O)[C@H]1C[C@H]2C(=O)N3CCC[C@H]3C(=O)N2[C@H]1c1cccc(OCCO)c1 -3.04, Cn1cccc1C(O)C1C=CC2C(=O)NC(=O)C2N1Nc1ccccn1 (stereo unspecified) -5.35, O=C1O[C@@H](c2ccccc2)[C@@H](c2ccccc2)N2[C@@H](c3ccc(OCCO)cc3)[C@]3(C(=O)Nc4ccccc43)[C@@H](C(=O)N3CCN(c4ncccn4)CC3)[C@H]12 1.84, COC(=O)c1c(CC[C@@H](CO)NC(=O)N[C@H](Cc2ccccc2)Cn2cc(-c3ccccc3N)nn2)oc(C(C)=O)c1C(=O)OC -5.26, COC(=O)[C@@H]1N=C(c2ccc(OCCCO)cc2)O[C@@H]1c1ccccc1N=[N+]=[N-] -3.65, CCOC(=O)C1=CC[C@H]2C(=O)N(CC)C(=O)[C@@H]12 -2.15, C=C(/C(=C/C[C@H](OC(C)=O)c1ccc(OCCO)cc1)c1cnc2ccccc2c1)C(C)C -4.31, N#Cc1ccc(NN2C(C(O)c3cc(C(F)(F)F)cc(C(F)(F)F)c3)C=CC3C(=O)N(c4ccccc4)C(=O)C32)cc1 (stereo unspecified) -1.5, COCCOC(=O)N1C(=O)[C@@]2(c3cc(C#CCNC(N)=O)ccc31)[C@H](c1ccccc1OCCO)N1[C@H](c3ccccc3)[C@H](c3ccccc3)OC(=O)[C@H]1[C@@H]2C(=O)N1CCN(c2ncccn2)CC1 -0.789, CC(C)[Si]1(C(C)C)O[C@@H](c2ccccc2)c2cc(C3CC3)nc(-c3ccccc3)c21 -1.21, COc1ccc([Si](C)(C)[C@@H]2[C@@H](CC(=O)N3CCC[C@H]3CO)O[C@]3(C(=O)N(Cc4cccc(N5CCC5=O)c4)c4ccccc43)[C@H]2C)cc1 -2.64, CN(C)c1ccc(C(O)C2C=CC3C(=O)N(c4ccccc4)C(=O)C3N2Nc2ccccc2F)cc1 (stereo unspecified) -5.07, CCCCCN1CC=CC23O[C@@H]4C=CCOC(=O)[C@@H]4[C@H]2C(=O)N(CCCCCCO)[C@@H]3C1=O (stereo partly specified) -4.08, CC(C)(C)OC(=O)CC[C@]1(C(N)=O)COC(c2ccc(OCCCO)cc2)=N1 -1.89, CC(C)(C)OC(=O)CC[C@]1(C(=O)NCc2ccccc2)N=C(c2ccc(OCCCO)cc2)O[C@H]1c1ccccc1 -6.62, COc1ccc(CCNC(=O)[C@@H]2c3ccccc3C(=O)N(c3ccc(C)cn3)[C@H]2c2ccc(CO)cc2)cc1 -1.78, CC1CC/C=C\[C@H]2OC34C=CCN(Cn5nnc6ccccc65)C(=O)[C@H]3N(CCO)C(=O)[C@@H]4C2C(=O)O1 (stereo partly specified) -5.38, C[N+](C)(C)CCCCCCNC(=O)[C@@H]1C[C@@H]2C(=O)N3CCC[C@H]3C(=O)N2[C@@H]1c1cccc(OCCO)c1 -4.95, CN1C(=O)[C@@]2(CCC(=O)OC(C)(C)C)N=C(c3ccc(OCCCO)cc3)O[C@H]2c2ccccc21 -4.88, COCC1=C2[C@@H](CCc3ccccc3)OB(O)C[C@@H]2n2c(=O)n(-c3ccccc3)c(=O)n2C1 -4.79, CCCCC(=C=CC[C@H](O)c1ccccc1OCCO)C[C@H](O)COCc1ccccc1 -4.61, COCCOC(=O)N1C(=O)[C@@]2(c3cc(C#CCNC(N)=O)ccc31)[C@H](c1ccc(O)cc1)N1[C@H](c3ccccc3)[C@H](c3ccccc3)OC(=O)[C@H]1[C@@H]2C(=O)N1CCCCCCC1 -0.578, CC(C)NC(=O)[C@@H]1c2ccccc2C(=O)N(CC23CC4CC(CC(C4)C2)C3)[C@H]1c1ccc(CO)cc1 -4.68, CCCC[C@@H]1C[C@H]1[C@@H](NS(=O)(=O)c1cccc2cccnc12)c1ccc(-c2ccccc2)cc1 -0.507, CC(C)N1CC=CC23O[C@@H]4C=CCCOC(=O)C4[C@H]2C(=O)N(CCCCCCO)[C@@H]3C1=O (stereo partly specified) -2.29, CC(C)=C1C(=O)C(c2ccccc2)=C2CN3C(=O)N(CCc4ccccc4)C(=O)[C@]3(Cc3ccc(F)cc3)[C@H]21 -2.1, CO[C@H]1O[C@H](CO)[C@@H](OC(=O)Nc2ccc(C#N)cc2)[C@H](OC(=O)c2cc3ccccc3[nH]2)[C@H]1OC(=O)c1cc2ccccc2[nH]1 -2.26, [N-]=[N+]=NCc1ccccc1[C@@H]1OC(c2ccc(OCCCO)cc2)=N[C@]1(Cc1ccccc1)C(=O)N1CCOCC1 -4.99, CC(C)c1ccc(NN2C(C(O)c3ccc4c(c3)OCO4)C=CC3C(=O)N(c4ccccc4)C(=O)C32)cc1 (stereo unspecified) -1.45, COCC(=C=CC[C@@H](O)c1ccccc1OCCO)CCO -2.37, CC(C)OC(=O)C=C1C[C@@H](c2ccc(C#N)cc2)O[C@@H](c2ccc(C#N)cc2)O1 -5.34, CC(C)(C)N1CC=CC23O[C@@H]4C=CCCOC(=O)C4[C@H]2C(=O)N(CCCCCO)[C@@H]3C1=O (stereo partly specified) -4.56
